Compound activity: PubChem, several laboratories
Rows were chosen to be rich in hits. Some 2.2% of all compounds tested hit in one or more screens of this group.
aSyn 5UTR inh: 5' untranslated region of α-synuclein, MLPCN primary screen; inhibition, % (tested at 7.5 µM); alpha-synuclein 5'UTR reporter, inhibitor activity; actives 0.82% (n = 300,000); AID 1813; in the data active = inhibition above about 60%;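 note: H4 neuroglioblastoma cells stably carrying SNCA 5'UTR luciferase fusion; 0% = DMSO wells and 100% = positive control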
IEC-6 tox: IEC-6 cytotoxicity, counter-screen for KLF5 inhibitors; inhibition, % at 5 µM; luminescence viability; actives 0.78% (n = 290,000); in the data active = inhibition above about 22%;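 note: 0% = plate median of test compound wells and 100% = cytotoxic reference compound wells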
Ba/F3 V617F tox: loss of viability in JAK2V617F-driven Ba/F3 cells. Ba/F3 EpoR-JAK2V617F viability, ATP luminescence. inhibition, % at 5.6 µM. actives 1.1% (n = 220,000). AID 1446;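 active = inhibition above the campaign mean plus 3 SD over all tested compounds, cut at about 24% in these data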;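 note: cytokine-independent growth of Ba/F3 cells driven by EpoR plus mutant JAK2; 0% = DMSO-treated cells and 100% = JAK inhibitor I control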
APP transl inh: APP translation inhibition | SH-SY5Y APP 5'UTR-luciferase reporter, luminescence | inhibition, % at 2 µM | actives 0.82% (n = 190,000);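 active = inhibition above a set limit, derived from the sample mean plus 3 SD, cut at about 45% in these data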
BaF3 parental: counter-screen for JAK2V617F inhibitors: parental Ba/F3 viability inhibitors | CellTiter-Glo ATP luminescence | inhibition, % at 5.6 µM | actives 1.1% (n = 220,000) | AID 1486;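 active = inhibition above a per-campaign cutoff, the mean inhibition of all tested compounds plus 3 SD, cut at about 27% in these data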;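 note: 0% = DMSO wells and 100% = JAK Inhibitor I control wells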
KLF5 inhibitor: suppresses KLF5 promoter-driven expression; DLD-1 KLF5 promoter-luciferase reporter, luminescence; inhibition, % at 5 µM; actives 0.23% (n = 290,000);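 active = inhibition above a per-plate limit of that plate's mean compound inhibition plus 3 SD, cut at about 60% in these data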;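 note: 0% = DMSO wells and 100% = LY294002 at 200 µM; higher means less KLF5 promoter-driven luciferase light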
* marks the source's active call; other numbers are inactive results; x = not tested or not shown.

SMILES	aSyn 5UTR inh	IEC-6 tox	Ba/F3 V617F tox	APP transl inh	BaF3 parental	KLF5 inhibitor
Cc1cccc(OCC(O)CN2CCNCC2)c1 (stereo unspecified)	-7	-6	x	x	x	-42
O=c1oc2ccccc2c(Nc2cccc3ccccc23)c1[N+](=O)[O-]	18	10	0	1	6	20
Cc1cc(C)c2nc(NNC(=O)c3ccc(S(=O)(=O)N4CCc5ccccc5C4)cc3)sc2c1	75*	-2	-1	28	5	26
COc1ccc(-c2[nH]ncc2/C=C(/C#N)C(=O)NC2CCCCC2)cc1	48	16	1	8	3	-24
O=C(CC1S/C(=N/N=C2CCCCCC2)NC1=O)Nc1ccc(Br)cc1F (stereo unspecified)	3	-7	x	x	x	12
O=C(C1=C[C@@H](c2csc3ccccc23)C[C@@H](OCc2ccc(CO)cc2)O1)N1CCN(Cc2ccc3c(c2)OCO3)CC1	69*	-1	2	13	0	-10
O=C(Nc1cccc(NC(=O)c2ncn[nH]2)c1)c1cccc(Cl)c1	-16	-1	-1	18	-3	-37
Cc1ccc(-n2nc3c(N4CCC(C(=O)NCCc5cccs5)CC4)nnc(C)c3c2C)cc1	90*	17	x	x	x	-30
O=C(c1ccc2c(c1)N(Cc1ccccc1)C(=O)CS2)N1CCOCC1	10	-4	-4	-8	-1	-9
CCOC(=O)/C=C(\C)Sc1cc(O)c2ccccc2c1O	x	34*	0	x	0	-11
CCOC(=O)c1c(C)[nH]c2ccc(O)cc12	-31	-6	4	50*	5	-1
O=C1c2cccc3c([N+](=O)[O-])ccc(c23)C(=O)N1c1ccc(Cl)cn1	36	0	-2	78*	-1	16
O=C(NNC(=O)c1ccccc1OCc1ccc(F)cc1)c1ccccc1O	68*	10	x	x	x	41
Cc1noc(C)c1C(=O)N1CCCC1	-9	2	3	5	4	-30
Oc1cc(-c2ccccc2)c2ccccc2c1	19	-8	-1	-19	5	-27
COc1cccc(C(=O)N(c2ccc(C)cc2)C2C=CS(=O)(=O)C2)c1 (stereo unspecified)	-6	2	0	5	6	-38
O=[N+]([O-])c1cc(O)c2ncccc2c1	70*	16	0	29	10	15
CCCCCc1ccc(OCCC[n+]2ccccc2)c(CCCCC)c1	3	21	100*	x	84*	-1
CCOC(=O)/C(=C\c1ccc(OC(F)F)cc1)C1=Nn2c(nnc2-c2ccc(Cl)cc2)SC1	47	4	-2	34	7	-21
O=C(Nc1ccc(N2CCOCC2)cc1)C1CCN(S(=O)(=O)c2ccccc2F)CC1	-1	-6	-3	x	4	-14
Cc1cccc(NC(=S)NC(NC(=O)c2ccco2)C(Cl)(Cl)Cl)c1 (stereo unspecified)	-19	2	2	58*	1	-33
COc1ccc2c(c1OC)C(=O)OC2n1c(O)c(N=NC(C)=O)c2ccccc21 (stereo unspecified)	10	4	0	x	1	-19
Cc1cccc(NC(=O)CNC(=O)CN2C(=O)NC3(CCCc4ccccc43)C2=O)c1C (stereo unspecified)	12	x	x	x	x	x
CCOC(=O)c1c(S(=O)(=O)NCC(=O)Nc2ccc(OC)cc2)c(C)n(C)c1C	13	-8	x	x	x	-6
Cc1ccc(C(=O)NC(O)C(Cl)Cl)cc1 (stereo unspecified)	-19	-9	-5	7	2	4
SMILES	aSyn 5UTR inh	IEC-6 tox	Ba/F3 V617F tox	APP transl inh	BaF3 parental	KLF5 inhibitor
CCOCCc1nnc(NC(=O)CS(=O)(=O)Cc2ccccc2)s1	4	4	x	x	x	-58
O=C(CN1CCC(NC(=O)c2cccc(F)c2)CC1)Nc1ccc(Br)cc1	68*	12	x	x	x	-9
Cc1ccc(S(=O)(=O)N2c3ccccc3CC2C)cc1 (stereo unspecified)	9	6	7	10	10	-33
COc1cc(CN(CCN(C)C)Cc2ccccc2)ccc1OCc1ccccc1	-38	-5	x	x	x	-7
NNc1nc2sc3c(c2c(=O)n1Cc1ccccc1)CCC3	-6	8	47*	x	34*	17
CC1=CC(C)(C)N(S(=O)(=O)c2ccc(F)cc2)c2ccccc21	-16	-6	0	18	2	-21
CC(=O)c1cccc(N=c2scc(-c3ccc(S(=O)(=O)N4CCOCC4)cc3)n2CCO)c1	12	4	43*	17	47*	-27
Cc1cccc(C=Nc2ccccc2C(N)=O)c1	-70	9	9	1	9	13
CCCC1COC(Cn2cncn2)(c2ccc(C)cc2)O1 (stereo unspecified)	11	1	2	9	4	-5
Cc1ccnc(NC(=O)c2cc3ccccc3o2)c1	97*	x	x	x	x	x
Cc1ccc(CN2CCN(/N=C/c3ccc(C(=O)O)cc3)CC2)c(C)c1	11	7	8	-12	53*	-4
O=C(Nc1nc2ccccc2[nH]1)C1CCCO1 (stereo unspecified)	-79	-1	1	-30	8	-19
COn1c(=O)c(-c2cccs2)[n+]([O-])c2ccccc21	-18	9	4	8	3	15
Cc1ccc(S(=O)(=O)/N=C2/C=C(Sc3ncn[nH]3)C(=O)c3ccccc32)c(C)c1	x	7	54*	66*	14	-2
O=C(c1ccc(Cl)cc1)c1cc([N+](=O)[O-])ccc1N1CCOCC1	118*	4	72*	93*	74*	-20
Cc1cc(C(=O)N/N=C/c2cc(Br)cc(Br)c2OC(=O)c2ccccc2)n[nH]1	89*	0	-5	31	4	2
Cc1cc(F)c(F)c(C(=O)N2CCOCC2)c1Cl	20	2	3	-2	5	-4
COc1cccc(/C=N/NC(=O)c2cc3c(OC)cccc3[nH]2)c1O	86*	0	-3	45*	1	-10
O=C(Cn1cnc2ccccc2c1=O)NCCC(=O)Nc1ccccc1C(F)(F)F	-11	-2	x	x	x	-12
CCC(C(=O)Nc1cc(Cl)c(OC)cc1OC)c1ccccc1 (stereo unspecified)	-7	3	1	0	8	0
O=C(Nc1ccc(Oc2cccc(C(F)(F)F)c2)nc1)c1ccco1	39	8	0	x	-2	-30
CCCCCNc1nc2sc3c(c2c(=O)n1-c1cccc(Cl)c1)CCN(C)C3	x	5	76*	x	68*	-10
O=C(COc1ccccc1-c1ccccc1)N/N=C/c1cccc2ccccc12	75*	12	2	95*	4	5
C=CCn1c(SCc2ccc(F)cc2)nnc1-c1sc2nc(C)cc(C)c2c1N	23	-4	-4	x	-2	16
C[C@@H](C(=O)Nc1nc(-c2ccccn2)cs1)N1C(=O)C2CCCCC2C1=O (stereo partly specified)	9	-1	-3	x	0	-41
Cc1ccc(CSc2nnc(SCC(=O)N/N=C/c3c[nH]c4ccccc34)s2)cc1	13	6	4	36	9	-17
O=C(Nc1ccc(F)cc1F)c1cccc(C(=O)Nc2ccc(F)cc2F)n1	87*	-3	x	x	x	15
